# Compound activity from PubChem BioAssay.
# In the library only some 0.37% were active in any assay of this set; here they are far more common.
# Rac1 act GTP bind: GTP binding modulators of activated mutant Rac1, primary screen, biochemical, bead-based flow cytometry, multiplex, fluorescent GTP. GST-Rac1 activated beads; actives lie on both sides; 100% means binding = to untreated wells. percent activity (GTP binding), % at 10 µM. 190,000 compounds, 0.11% hits. AID 764, 2007;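 active means GTP binding at least 20 percentage points away from the 100% baseline, in either direction, so actives lie on both sides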
# Rac1 wt GTP bind: wildtype Rac1 GTP binding modulators, primary screen, biochemical, GST-Rac1 beads, flow cytometry, multiplex; fluorescent GTP binding; actives lie on both sides; 0 = cold GTP competed, 100 = untreated; GTP binding activity (% of control), % at 10 µM; Ras-related C3 botulinum toxin substrate 1 (Homo sapiens), P63000; 190,000 compounds, 0.27% hits;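 active means GTP binding activity at least 20 points away from the 100% control level, either lower or higher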
# Cdc42 wt: modulators of GTP binding to wildtype Cdc42, primary screen, biochemical, multiplex bead flow cytometry, Bodipy-GTP. Cell division control protein 42 homolog (Homo sapiens), P60953. GST-Cdc42 beads; actives lie on both sides. percent activity (GTP binding), % at 10 µM. 190,000 compounds, 0.2% hits. AID 761, 2007;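 active means percent activity GTP binding at least 20 points away from the 100% baseline, either down as inhibitor or up as activator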;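 further: median bead fluorescence of bound Bodipy-FL-GTP at 100 nM; 0% = excess unlabeled GTP control and 100% = no compound control; below 100% means less GTP binding so inhibitor and above means activator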
# Target sequence (P60953 whole entry, looked up): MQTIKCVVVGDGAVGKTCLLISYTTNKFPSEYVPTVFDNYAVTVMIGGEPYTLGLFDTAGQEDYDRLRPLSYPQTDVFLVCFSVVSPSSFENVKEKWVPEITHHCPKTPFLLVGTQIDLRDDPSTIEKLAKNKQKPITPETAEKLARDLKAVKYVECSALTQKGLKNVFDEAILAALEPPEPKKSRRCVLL
# Rab7 wt modul: modulators of GTP binding to Rab7, primary screen, biochemical, wildtype, multiplex bead flow cytometry; GST-Rab7 beads, fluorescent GTP binding; actives lie on both sides; untreated = 100%, excess cold GTP = 0%; GTP binding activity (percent of control), % at 10 µM; 190,000 compounds, 0.055% hits; AID 758, 2007;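 active means fluorescent GTP binding to Rab7 beads changed by at least 20 points from the 100% baseline, either direction, mostly lower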;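 further: median green fluorescence of bound Bodipy-FL-GTP per Rab7 bead population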
# Rab2 wt GTP: modulators of GTP binding to Rab2A wildtype, primary screen, biochemical, dog, bead-based flow cytometry, multiplex; AID 760, 2007; Ras-related protein Rab-2A (Canis lupus familiaris), P61105; GTP binding activity, % at 10 µM; 190,000 compounds, 0.19% hits; GST-Rab2 wt beads, Bodipy-GTP binding;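 active means GTP binding activity at least 20 points away from 100%, either lowered or raised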;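 further: 0% = beads with excess unlabeled GTP and 100% = no-compound control corrected for plate trend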
# HRas wt GTP bind: modulators of GTP binding to HRas wildtype, primary screen, biochemical, bead-based flow cytometry, multiplex; GTPase HRas (Homo sapiens), P01112; GST-Ras wt beads, Bodipy-FL-GTP binding; actives lie on both sides; GTP binding activity, % at 10 µM; 190,000 compounds, 0.14% hits; AID 759, 2007;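 active means GTP binding activity at least 20% away from the 100% baseline, either lowered as inhibitor or raised as activator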;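 further: 0% = unlabeled GTP competition control and 100% = no-compound control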
# Target sequence (P01112 whole entry, looked up): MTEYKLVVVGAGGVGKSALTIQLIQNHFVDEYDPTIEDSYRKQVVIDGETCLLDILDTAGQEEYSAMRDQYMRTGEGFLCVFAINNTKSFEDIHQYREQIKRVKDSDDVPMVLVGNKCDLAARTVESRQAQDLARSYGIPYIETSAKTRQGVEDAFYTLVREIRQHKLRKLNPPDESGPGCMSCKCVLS
# * marks the source's active call; other numbers are inactive results; [ ] = another dose, or the depositor's remark.
SMILES,Rac1 act GTP bind,Rac1 wt GTP bind,Cdc42 wt,Rab7 wt modul,Rab2 wt GTP,HRas wt GTP bind
CCOC(=O)c1c(NC(=O)CSc2nnc(Cc3ccccc3)o2)sc(C(C)=O)c1C,99.0,102.0,103.0,96.0,103.0,103.0
O=C(c1cc(-c2ccccc2)n[nH]1)N1CCc2c([nH]c3ccccc23)C1c1ccccn1 (configuration not stated),97.0,98.0,93.0,104.0,98.0,98.0
CC(C)Oc1ccc(/C=N/NC(=O)c2ccc(N(Cc3ccccc3)S(C)(=O)=O)cc2)cc1,85.0,74.0*,84.0,87.0,74.0*,84.0
C=CCSc1nc2sc(C)c(C)c2c(=O)n1N,99.0,99.0,99.0,103.0,99.0,100.0
NC(N)=NS(=O)(=O)c1ccc(NC(=S)NC(=O)c2ccc3c(c2)OCO3)cc1,105.0,123.0*[activator],109.0,100.0,114.0,111.0
CCOC(=O)c1cc2c(N)c(C(=O)c3ccc(Br)cc3)sc2[nH]c1=O,79.0*,64.0*,71.0*,90.0,71.0*,74.0*
COc1ccc(CCNC(=O)C(=O)Nc2nccs2)cc1OC,97.0,98.0,99.0,97.0,99.0,99.0
CCNC(=O)Nc1ccc(-n2nc(C)c(C(=O)OCC)c2C)nc1,96.0,99.0,97.0,99.0,97.0,98.0
Cc1cccnc1NC(=O)CSc1nnc(Cc2ccccc2)o1,100.0,106.0,102.0,103.0,100.0,101.0
Cc1cc(C)n2ncc(C(=O)O)c2n1,94.0,92.0,78.0*,92.0,80.0,82.0
CC(=O)NC(CCCN1C(=O)c2ccccc2C1=O)c1nnn(C)n1 (configuration not stated),99.0,102.0,100.0,96.0,99.0,99.0
Clc1cnc(N/N=C/c2ccco2)c(Cl)c1,100.0,104.0,99.0,100.0,100.0,101.0
CCc1ccc(NC(=O)c2cc3c(C)nc4ccccc4c3o2)cc1,89.0,75.0*,85.0,91.0,85.0,87.0
CN1CC(=O)N(CC(=O)Nc2cccc(S(=O)(=O)N3CCOCC3)c2)C1=O,94.0,103.0,99.0,97.0,98.0,99.0
Cc1cc([N+](=O)[O-])ccc1N=Nc1c(N)[nH]n(-c2ccccc2)c1=O,87.0,78.0*,88.0,99.0,90.0,91.0
CC(C)(C)NS(=O)(=O)c1ccc(CCC(=O)N2CCCC2)cc1,94.0,90.0,94.0,91.0,94.0,90.0
CN1CCN(S(=O)(=O)c2cccc(C(=O)Nc3sc4c(c3C(N)=O)CCCC4)c2)CC1,87.0,72.0*,79.0*,85.0,77.0*,80.0
Cc1cccc(-c2nnc(NC(=O)c3ccc(N4C(=O)CCC4=O)cc3)s2)c1,101.0,113.0,107.0,101.0,103.0,105.0
CCCCNS(=O)(=O)c1ccc(NC(=O)Cc2ccc(OC)cc2)cc1,95.0,98.0,94.0,93.0,95.0,96.0
O=C(CNC(=O)Cc1ccccc1)N=Nc1c(O)n(Cc2ccc3c(c2)OCO3)c2ccccc12,88.0,78.0*,90.0,90.0,78.0*,84.0
O=C(O)c1cccnc1SCc1cccc(Cl)c1,127.0*[activator],129.0*[activator],131.0*[activator],124.0*[activator],132.0*[activator],125.0*[activator]
CCCCCCCC(=O)NNC(=O)Cc1ccccc1,95.0,93.0,97.0,94.0,96.0,95.0
CCc1nnc2c(N(C)C)nc3ccccc3n12,91.0,76.0*,92.0,88.0,85.0,89.0
COc1ccc(C)cc1NC(=O)COC(C)=O,107.0,137.0*[activator],120.0*[activator],103.0,108.0,105.0
CCCc1nc2c(=O)n(C)c(=O)nc-2n(C)n1,84.0,94.0,74.0*,99.0,89.0,89.0
SMILES,Rac1 act GTP bind,Rac1 wt GTP bind,Cdc42 wt,Rab7 wt modul,Rab2 wt GTP,HRas wt GTP bind
Oc1ccc(/C=N/NC(=S)N/N=C/c2ccc(O)cc2)cc1,88.0,71.0*,82.0,94.0,85.0,87.0
O=C(Cn1nnc(-c2ccccc2)n1)N/N=C/c1ccco1,94.0,98.0,96.0,104.0,98.0,99.0
O=C(O)c1ccccc1SCc1ccc2c(c1)OCO2,127.0*[activator],135.0*[activator],135.0*[activator],121.0*[activator],127.0*[activator],123.0*[activator]
CCOC(=O)CC1COCCN1Cc1cn(C)nc1-c1ccccc1F (configuration not stated),96.0,100.0,96.0,105.0,99.0,101.0
COc1cccc(Nc2ncc(C(=O)O)c3ccccc23)c1,100.0,102.0,105.0,95.0,102.0,104.0
COc1cccc(N=Nc2c(N)[nH]n3c(=O)cc(-c4ccccc4)nc23)c1,91.0,93.0,92.0,94.0,88.0,92.0
COc1ccc2[nH]c3nc(SCC(=O)Nc4ccc5c(c4)OCO5)nnc3c2c1,87.0,87.0,74.0*,85.0,72.0*,74.0*
O=C(Nc1ccc(S(=O)(=O)N2CCCc3ccccc32)cc1)C1CCCO1 (configuration not stated),102.0,120.0*[activator],117.0,103.0,111.0,110.0
O=C(NCCn1ccc2ccccc21)c1ccc(S(=O)(=O)N2CCOCC2)cc1,100.0,105.0,103.0,100.0,102.0,103.0
O=C(Oc1ccc(C(=S)N2CCOCC2)cc1Br)c1cc(Cl)ccc1Cl,95.0,99.0,97.0,98.0,96.0,98.0
CC1(C)Cc2c(sc(NC(=O)c3ccc(Br)o3)c2C#N)CO1,118.0,167.0*[activator],148.0*[activator],99.0,112.0,104.0
COC(=O)c1ncn(C2OC(COC(C)=O)C(OC(C)=O)C2OC(C)=O)n1 (configuration not stated),100.0,104.0,98.0,101.0,98.0,102.0
CCN(Cc1cnn(C)c1)Cc1nc(C(c2ccccc2)c2ccccc2)no1,96.0,98.0,97.0,96.0,98.0,97.0
CC1CC(C)(C)NC(=S)N1CCC(=O)N1CCc2ccccc2C1 (configuration not stated),96.0,98.0,98.0,94.0,96.0,96.0
O=C(CCN1CCCCC1)c1ccc2c(c1)OCCO2,102.0,108.0,105.0,103.0,103.0,103.0
Cc1ccccc1-c1nnc(NC(=O)c2ccc(N3C(=O)CCC3=O)cc2)s1,104.0,130.0*[activator],109.0,104.0,106.0,106.0
O=C(O)c1cccc(-n2cccc2/C=C2/NC(=O)N(c3ccc(Cl)cc3)C2=O)c1,76.0*,67.0*,72.0*,88.0,75.0*,82.0
CSc1nc2ccc(NS(=O)(=O)c3c(Cl)cccc3Cl)cc2s1,79.0*,79.0*,81.0,84.0,78.0*,83.0
